An excerpt weighted towards active compounds, which were near 8.9% of everything screened.
KB-V1 cytotox: KB-V1 MDR subline cytotoxicity. KB-V1 MDR cells viability, CellTiter-Glo, 72 h. Potency, µM (highest dose often 46.1 µM), actives largely listed as cytotoxic. 400,000 compounds, 3.4% hits; note: nearly all actives have a fitted effect of over 60% in size
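Luminescent ATP read-out (CellTiter-Glo, 10 min) measures survival of drug-selected KB-V1 MDR cells after 72 h, 37 degrees C compound exposure. Medium: phenol-red-free DMEM, 10% FBS. Values from fitted concentration-response curves.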
D3 ag: activates the human D3 dopamine receptor; D3R DiscoveRx beta-arrestin cells, luminescence, 90 min; max activation, %; 410,000 compounds, 0.58% hits; AID 652048; in the data active = max activation above about 30%
Target sequence (P35462 whole entry, looked up): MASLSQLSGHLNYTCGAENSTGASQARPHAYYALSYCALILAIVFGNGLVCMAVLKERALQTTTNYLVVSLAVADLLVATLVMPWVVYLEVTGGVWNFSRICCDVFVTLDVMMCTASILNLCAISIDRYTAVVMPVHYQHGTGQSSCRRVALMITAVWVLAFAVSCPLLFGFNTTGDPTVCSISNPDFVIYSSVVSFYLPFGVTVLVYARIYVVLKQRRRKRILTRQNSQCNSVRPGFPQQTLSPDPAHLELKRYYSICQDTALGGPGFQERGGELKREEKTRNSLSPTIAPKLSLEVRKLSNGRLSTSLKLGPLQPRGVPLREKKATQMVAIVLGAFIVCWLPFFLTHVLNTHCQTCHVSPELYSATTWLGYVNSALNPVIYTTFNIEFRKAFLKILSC
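Agonist mode: compounds and dopamine controls were applied to plated cells for 90 min at 37 degrees C after an overnight attachment at 1500 cells/well. Luminescent read-out followed 30 - 60 minutes at room temperature with DiscoveRx detection reagent.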
KB-3-1 tox: KB-3-1 parental cell cytotoxicity. Potency, µM (doses to about 46.1 µM), hits mostly cytotoxic. 400,000 compounds, 1.4% hits. KB-3-1 viability, CellTiter-Glo ATP luminescence, 72 h; note: nearly all actives have a fitted effect of over 60% in size
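72 h, 37 °C compound treatment of KB-3-1 parental cells; CellTiter-Glo added, 10 min, luminescence read. Data corrected against DMSO-only plates and normalized before curve fitting.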
SW480 rereplic: DNA re-replication induction in SW480 cells | 340,000 compounds, 1.8% hits | SW480 DNA re-replication, Hoechst DNA content imaging, 48 h | Potency, µM (series often up to 46.1 µM), usual class: activators | AID 624297; note: nearly all actives have a fitted effect of over 55% in size
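250 cells/well; 23 nL cpd via pin tool; 48 hr, 37 C, 5% CO2; Hoechst 40 min; imager read of total nuclear intensity, ex 405/em 500-530 nm.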
D3 antag: antagonists of human D3 dopamine receptor; max response, negative = inhibition, %; AID 652054; D3R cells, DiscoveRx beta-arrestin luminescence, antagonist mode; active compounds read low; 360,000 compounds, 2.5% hits; in the data active = max response below about -50%; inconclusive = no clear call, values can overlap the other calls
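Cells expressing the human receptor were seeded at 1500 cells/well, incubated overnight at 37 degrees C in 5% CO2, then exposed to library compounds with dopamine controls for 90 minutes at 37 degrees C before luminescent detection.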
MCF10A rereplic: DNA re-replication induction in MCF 10a cells | 350,000 compounds, 2.9% hits | Potency, µM (highest dose often 46.1 µM), hits mostly activators | MCF 10A DNA re-replication, Hoechst nuclear intensity, 48 h; note: nearly all actives have a fitted effect of over 50% in size
A number is an active result; 0 = inactive; ? = inconclusive; - = no result given; [ ] = another dose, or the depositor's remark. Unless noted, calls come from the whole dose curve; as a rule, active = well fitted curve in the direction sought with a large enough effect; inconclusive = small, poorly fitted or top-dose-only effect, or another doubt; inactive = no such curve, though single readings can be large; an effect the other way counts as inactive or inconclusive.

SMILES	KB-V1 cytotox	D3 ag	KB-3-1 tox	SW480 rereplic	D3 antag	MCF10A rereplic
CSc1ccc(CN2CCC(Oc3ccc(C(=O)N4CCCC4)cc3)CC2)cc1	0	0	0	0	0	0
Cc1ccc(-n2[nH]c(C)c(/C=N/NC(=O)c3ccc(O)cc3O)c2=O)cc1	0	0	0	8.2µM	0	0
COc1cccc(CNCCSc2nnnn2C)c1OCc1ccc(F)cc1	0	0	0	-	-	-
COC(=O)[C@@]12C[C@@H](CC(=O)NCc3ccccc3)C(=O)N(Cc3cccc4ccccc34)C1=CCC(C)(C)C2	?	0	0	-	?	-
NC(=O)C1CCN(CC(=O)Nc2ccccc2Sc2ccccc2)CC1	21µM	0	0	0	0	?
CCOc1ccc(C(=O)Nc2cc(-c3nc4ccccc4s3)ccc2OC)cc1	7.31µM	0	?	-	-	-
CCc1ccccc1NC(=O)Cn1nc(CC)n2c(cc3sccc32)c1=O	0	0	0	-	-	-
CCCCNC(=O)CCn1c(=O)c2ccccc2n(Cc2ccc(Cl)cc2)c1=O	15µM	0	0	?	0	0
CC(C)N1CCc2c(sc(NC(=O)c3ccc4ccccc4c3)c2C(N)=O)C1	?	0	?	14.6µM	0	9.2µM
Cc1ccc(-c2nc(CS(=O)(=O)CC(=O)N3CCc4ccccc4C3)c(C)o2)cc1	?	0	18µM	0	0	0
COc1cc(/C=N/NC(=O)c2cccnc2)cc(Br)c1O	?	0	0	0	0	?
COc1cc(C(=S)N2CCOCC2)cc(OC)c1OC(=O)c1ccc(F)cc1	0	0	0	0	0	0
CC[C@@H](CC1CCCCC1)C(=O)N(Cc1ccccc1)c1ccccc1	?	0	0	0	0	0
CC(C)(C)NC(=O)Cn1cc(S(=O)(=O)Cc2ccccc2Cl)c2ccccc21	0	0	0	-	-	-
CCCCC(=O)NC(c1ccc(Cl)cc1)c1ccc2cccnc2c1O (centres undefined)	?	0	0	1µM	0	12µM
COc1cc(CN2CCC(C(=O)N3CCN(c4ccccc4F)CC3)CC2)cc(OC)c1OC	0	0	0	?	-52.9	?
O=C(CCCCN1CCCCC1)c1ccccc1	?	0	0	0	0	0
CCC(Cn1nnc2ccccc2c1=O)NC(=O)Nc1cc(Cl)ccc1OC (centres undefined)	0	0	0	-	-	-
SC(COCc1ccccc1)CN1CCN(Cc2ccc3c(c2)OCO3)CC1 (centres undefined)	?	0	0	0	-55	0
O=C(Nc1ccc(N2CCCC2)c(Cl)c1)c1ccc([N+](=O)[O-])o1	?	0	?	0	0	2.91µM
C=CCN1C(=O)/C(=C/c2ccc(O)cc2)S/C1=N/c1nccs1	0	0	0	0	0	23µM
CCOc1ccc(CNC(=O)c2ccc3c(c2)c(C)c(C)n3Cc2ccc(Cl)cc2)cc1	0	0	0	-	-	-
Cc1cccn2c(=O)c3cc(C(=O)NC4CCCC4)c(=N)n(C4CCCCC4)c3nc12	0	0	0	3.3µM	0	0
CCN(CC)CC(=O)Nc1c(C)cccc1C	0	0	0	0	0	?
O=C(c1ccc2c(c1)CCC2)N1CCN(Cc2ccccc2)CC1	0	0	0	-	-61	-
SMILES	KB-V1 cytotox	D3 ag	KB-3-1 tox	SW480 rereplic	D3 antag	MCF10A rereplic
Cc1ccc(/C=N/NC(=O)C[n+]2ccccc2)s1	0	0	0	0	0	0
Cc1nn(C)c(C)c1NC(=O)CCl	0	0	12µM	0	0	0
CCOc1ccccc1CNC(=O)Cn1c(-c2ccccc2)cc(C(C)=O)c1C	0	0	0	-	-	-
CCCC(=O)Nc1nc(C)c(-c2csc(Nc3ccc(Cl)cc3)n2)s1	0	0	?	0	0	?
CC(C)n1c(NCc2nc3ccccc3n2C)nc2ccccc21	0	0	0	0	-93	0
O=C1C2CC=CCC2C(=O)N1c1cccc(OS(=O)(=O)c2ccc3ccccc3c2)c1 (centres undefined)	21µM	0	0	0	0	?
COC(=O)c1cccc(OCCCN2CCC(C(O)(c3ccccc3)c3ccccc3)CC2)c1	?	0	0	-	-92.5	-
CCOc1cccc(C(=O)N(Cc2ccc(CC)cc2)C2CCS(=O)(=O)C2)c1 (centres undefined)	0	0	0	-	-	-
CC(C)(C)c1ccc(C(=O)NCC(c2ccco2)S(=O)(=O)c2ccccc2)cc1 (centres undefined)	?	0	0	-	-	-
Clc1cncc(Cl)c1N/N=C/c1ccncc1	?	0	0	0	0	0
Cc1ccc(Cl)c(OCCN2CCc3ccccc3C2)c1	0	0	0	0	-60.4	0
COc1cccc(OC)c1C(=O)Nc1ccc2c(c1)OCCO2	0	0	0	0	0	0
O=C(OCCCOC(=O)c1ccc([N+](=O)[O-])o1)c1ccc([N+](=O)[O-])o1	0	0	0	0	0	0
Cc1ccsc1C(=O)N1CCC1(C)C(=O)NS(=O)(=O)c1ccccc1C(F)(F)F (centres undefined)	0	99	0	-	0	-
CCN(Cc1ccccc1)c1ccc(N=Nc2nn(C)c(C)c2[N+](=O)[O-])cc1	6.5µM	0	?	0	-51	0
CCCn1c(SCC(=O)NC2CCCC2)nnc1C(C)C	0	0	0	18.4µM	0	0
Cc1ccc(-c2csc(N/N=C/c3ccco3)n2)cc1	0	0	0	0	0	0
CC(=O)Nc1cccc(-c2ccnc3c2CC(C(=O)NCc2ccc(F)c(F)c2)O3)c1 (centres undefined)	?	0	7.3µM	-	0	-
C=CCc1ccc(OCCCCN2CC(C)OC(C)C2)c(OC)c1 (centres undefined)	?	0	0	0	-68.7	0
O=C1/C(=C\c2ccc(O)c(O)c2)SC(=S)N1Cc1ccccc1	?	0	?	?	?	0
COc1ccccc1N1CCN(S(=O)(=O)c2ccc(F)cc2)CC1	13µM	0	0	0	0	0
CN1CCC(=C2c3ccccc3C=Cc3ccccc32)CC1	?	-	0	?	-115	?
CC(C)C[C@@H]1O[C@H](C(C)C)Cc2[nH][nH]c(=O)c21	0	0	0	-	0	-
CCn1cc(C(=O)NCc2ccc(Cl)cc2)c(=O)c2cc(S(=O)(=O)N(C)C)ccc21	14.6µM	0	0	?	?	?
O=C(/C=C/c1ccc([N+](=O)[O-])o1)Nc1cccc([S+](=O)([O-])Nc2ccccc2F)c1	0	-	0	-	-	-
CCOC(=O)c1cc(-c2ccc(OC)cc2)n(CCC(=O)NCCc2ccc(OCC)c(OCC)c2)c1C	-	0	-	-	-	-
Cc1ccc(COc2ccc(Br)cc2/C=N/O)cc1	?	0	0	0[9.22 µM]	-94.2	?
